# From PubChem BioAssay
# An excerpt weighted towards active compounds, which were near 3.9% of everything screened.
# UBC9 SUMO inh: SUMOylation inhibition. actives 0.36% (n = 290,000). HTRF SUMOylation assay, SAE1/SAE2 + UBC9, in vitro. AID 2006. inhibition, % at 35 µM; in the data active = inhibition above about 50%, passing the limit was not always enough; inconclusive = no clear call, values can overlap the other calls
# NTR1 agonist: NTR1 (human) agonism; actives 0.17% (n = 330,000); activation, % at 20 µM; NTR1-U2OS beta-arrestin-GFP spot imaging, agonist mode; P30989;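 active = activation at or above 40% of the spot to cytoplasm intensity ratio, with at least 20 cells analyzed; inconclusive = wells under 20 cells, flagged as cytotoxic or low count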;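 also: 0% = DMSO without peptide and 100% = 100 nM NTR1 peptide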
# Target sequence (P30989 whole entry, looked up): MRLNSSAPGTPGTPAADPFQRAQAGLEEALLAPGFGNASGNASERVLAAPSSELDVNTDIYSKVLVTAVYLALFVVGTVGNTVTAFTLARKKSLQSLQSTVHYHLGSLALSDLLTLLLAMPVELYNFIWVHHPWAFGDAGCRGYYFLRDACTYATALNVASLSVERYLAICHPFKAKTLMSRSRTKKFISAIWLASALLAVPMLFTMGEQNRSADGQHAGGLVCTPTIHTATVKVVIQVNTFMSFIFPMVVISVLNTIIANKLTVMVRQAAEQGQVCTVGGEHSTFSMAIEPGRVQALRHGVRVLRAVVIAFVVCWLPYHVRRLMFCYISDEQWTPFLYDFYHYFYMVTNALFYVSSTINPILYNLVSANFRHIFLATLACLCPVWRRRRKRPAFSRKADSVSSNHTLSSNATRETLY
# ALR inh: human ALR oxidase inhibition via reduced H2O2 | P55789 | purified ALR, DTT oxidation, H2O2 HRP-luminol luminescence | inhibition, % (test concentration not listed) | actives 3.8% (n = 290,000);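 active = mean replicate inhibition above about 79%, with every replicate also reaching it, limit read from the data; inconclusive = only one of the two criteria met; inactive = mean below limit and not every replicate reaching it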
# Target sequence (P55789 whole entry, looked up): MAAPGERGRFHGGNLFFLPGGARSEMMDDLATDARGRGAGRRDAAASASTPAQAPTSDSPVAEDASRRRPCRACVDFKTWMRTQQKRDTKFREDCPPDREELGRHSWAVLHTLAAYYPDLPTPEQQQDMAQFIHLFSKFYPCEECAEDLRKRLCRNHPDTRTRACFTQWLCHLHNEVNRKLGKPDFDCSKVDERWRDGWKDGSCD
# Cardio protect: protects H9c2 cardiomyocytes from peroxide injury | H2O2 injury protection, ATPLite, 2 h | protection from H2O2 cell death, % at 20 µM | actives 0.63% (n = 360,000) | AID 588492;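 active = compounds giving at least 50% protection of heart cells from peroxide-induced death in the single-dose screen, raw or plate-pattern-corrected value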;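 also: 0% = DMSO wells with peroxide and 100% = DMSO wells without peroxide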
# An asterisk follows results filed as active; ? = inconclusive; . = not tested or not shown; ! = not confirmed by another sample.
SMILES,UBC9 SUMO inh,NTR1 agonist,ALR inh,Cardio protect
Cc1nc(C)c(-c2csc(Nc3ccc(O)c(C(=O)O)c3)n2)s1,-0.1,0.3,88.6*,0.1
NC(=S)N/N=C/c1c(O)ccc2ccccc12,22.6,10.7,-31.1,56.7*
CN1C(=O)/C(=C\C=C2/CCCN2C)N(C)C1=S,-4.5,0.4,59.1,-3.0
Cc1cc(=O)n2cc(-c3ccccc3)nc2[nH]1,11.0,0.0,87.2*,-3.9
CCOC(=O)c1c(C)[nH]c(C(C)=O)c1C,24.3,0.0,-5.4,0.3
COc1cc(-c2nnc(-c3cc(OC)c(OC)c(OC)c3)o2)cc(OC)c1OC,8.5,-0.3,-0.3,65.5*
COc1ccc(C(=O)Nc2ccc(C)cc2C(=O)c2ccccc2)c(OC)c1,-3.8,6.1,96.8*,-5.4
COc1ccc(Br)c2oc(S)cc(=O)c12,-1.0,1.2,59.8,5.8
COc1ccccc1C(=O)Nc1cccc(C(=O)c2ccccc2)c1,7.6,2.9,10.9,5.7
CCOc1ccc(N(CC(=O)NC2CCCC2)S(=O)(=O)c2ccccc2)cc1,-2.3,0.4,.,4.4
CC(C)COc1ccc(C(=O)CCN2CCCCC2)cc1,17.7,4.5,0.4,-16.8
COc1ccc(NC(=O)CN2CCN(CC(=O)Nc3ccc4c(c3)OCO4)CC2)cc1,3.8,1.9,-0.3,-3.8
CN(C)c1ccc(N=Nc2ccc3ncccc3c2)cc1,.,.,.,-17.1
CCOC(=O)c1sc(NNC(=O)c2ccc(C)cc2)nc1C,-8.6,0.6,.,12.1
CNC(=O)C(=O)NCC1CCCN1S(=O)(=O)c1cccs1 (configuration not stated),.,0.2,-2.1,4.7
C=C[C@@]1(C)CC(=O)[C@]2(O)[C@@]3(C)[C@@H](O)CCC(C)(C)[C@@H]3[C@H](O)[C@H](OC(C)=O)[C@@]2(C)O1,.,2.0,4.0,70.7*
Cc1[nH]nc2c1C(=O)CCC2,-2.0,-0.7,99.5*,-1.5
CCCCC1CCC(C(=O)N(CCCC)c2c(N)n(CCCC)c(=O)[nH]c2=O)CC1 (configuration not stated),15.2,7.0,1.2,10.5
COC(=O)Cn1c(=NC(=O)c2ccc([N+](=O)[O-])s2)sc2cc(Br)ccc21,6.0,5.6,98.0*,.
C/C(=N/NC(=O)c1sc(NS(=O)(=O)c2ccc(C)cc2)nc1C)c1sc(N)nc1C,28.4,0.1,98.7*,5.6
N#CC(c1nc2ccccc2nc1N1CCCCC1)S(=O)(=O)c1ccc(Cl)cc1 (configuration not stated),74.9*,.,.,.
Cc1cccc2nc(-c3ccco3)c(Nc3ccc4c(c3)OCCO4)n12,-0.3,1.4,95.0*,8.1
Cc1ccc2c(c1)c1c(n2CC(O)CN2CCC(C)CC2)CCCC1 (configuration not stated),-4.6,2.9,93.2*,-5.2
COc1ccc(/C=N/NC(=O)c2cccc(S(=O)(=O)N3CCCC3)c2)cc1O,.,0.4,97.2*,6.7
C=C(C)CC(c1ccccc1)N(C(C)=O)c1ccco1 (configuration not stated),27.1,1.9,-0.1,6.7
SMILES,UBC9 SUMO inh,NTR1 agonist,ALR inh,Cardio protect
O=C(Nc1cccc(-c2nc3ccccc3s2)c1)c1cc(-n2cnnc2)ccc1Cl,12.4,9.1,-9.6,75.7*
CC1CCCN(C(=O)COc2ccc3c(c2)OCO3)C1 (configuration not stated),8.2,-1.5,-12.2,2.0
S=C1NC2(CCCCC2)NN1c1ccccc1,13.4,3.5,98.2*,8.8
CCOc1ccc2ccccc2c1C(=O)N[C@@H]1C(=O)N2[C@@H]1SC(C)(C)[C@@H]2C(=O)O,9.2,0.8,.,77.9*!
Cc1ccc(SCC(=O)OCc2csc(CC(=O)Nc3ccccc3C)n2)cc1C,.,-2.2,98.9*,-1.9
CC1CC(C)CN(c2ccc([N+](=O)[O-])cc2-c2nn[nH]n2)C1 (configuration not stated),-5.2,-3.1,3.4,0.0
O=C(CSC1CC(=O)N(CC(c2ccccc2)c2ccccc2)C1=O)Nc1ccc(Cl)cc1 (configuration not stated),-16.3,.,?,-13.9
CC(C)Cn1c(SC(C)C(=O)Nc2ccc(N3CCOCC3)cc2)nc2ccccc21 (configuration not stated),-15.8,3.0,-3.6,-1.8
COc1ccccc1Cc1c(-c2ccc(OC)c(OC)c2)nc2ccc(Br)cn12,.,.,.,4.7
COc1ccc(OC)c(C(=O)CN2C(=O)NC(C)(c3ccccc3)C2=O)c1 (configuration not stated),-5.4,-0.5,-4.3,1.1
CCN=c1scc(C)n1/N=C/c1ccc(O)c(O)c1O,26.2,-0.7,99.2*,17.2
CCc1c(O)nc(SCC(=O)Nc2nc3ccccc3s2)n(-c2ccccc2)c1=O,-4.8,-0.7,96.5*,0.0
CCOC(=O)c1ccc(NC(=O)c2nc[nH]c2C(=O)N[C@@H](Cc2ccccc2)C(=O)OC(C)(C)C)cc1,-39.1,34.0,-6.7,-0.1
Cc1ccc(C)n1-c1nnc(N2CCC(C(=O)NCCCN3CC(C)CC(C)C3)CC2)s1 (configuration not stated),.,-0.3,14.6,-0.4
Cn1c(SCc2ccc(C#N)cc2Cl)nc2ccccc21,18.2,0.8,95.9*,-8.4
CCCCOc1ccc(C(=O)CCN2CCCCC2)cc1,-2.6,-0.9,97.5*,-2.6
O=C1c2ccccc2NC(c2cn[nH]c2-c2ccc(Cl)cc2)N1O (configuration not stated),-9.6,1.2,-7.6,66.6*
CC(=O)Nc1cccc(NC(=O)CSc2ncc(-c3ccccc3)[nH]2)c1,2.9,1.8,98.6*,16.2
NCCN1C(=O)S/C(=C\c2ccc3c(c2)OCO3)C1=O,20.4,2.0,92.4*,5.1
O=C(NN=Cc1c(O)ccc2ccccc12)c1ccc2c(c1)OCO2,.,4.8,-35.9,8.3
CCOC(=O)c1c(N2C(=O)Nc3ccccc3N2O)sc2c1CCCC2,12.9,-1.0,92.5*,-0.4
NC(=O)C1CCN(C(=O)CSc2nc(O)cc(=O)[nH]2)CC1,-2.8,1.1,3.0,3.8
Cc1cccc(NC(=S)NCc2cccn2C)c1,16.9,2.8,72.4,-1.3
Nc1nc(OCC2CCCCC2)c2[nH]cnc2n1,-2.0,4.5,96.9*,2.2
COc1ccc(/C(C)=N/NC(=O)c2cccc(S(=O)(=O)N3CCCC3)c2)c(O)c1,.,1.1,6.4,69.7*
SMILES,UBC9 SUMO inh,NTR1 agonist,ALR inh,Cardio protect
COc1ccc(C(=O)/C=C/c2ccc(O)cc2)cc1,16.5,3.2,98.5*,-11.0
Cc1c(NC(=O)c2cccs2)cccc1-c1nc2ccccc2s1,-7.7,23.4,-0.7,-18.2
CNC(=O)CSc1nnc(-c2ccccc2)n1C,-7.4,1.1,-0.9,-3.9
COc1ccccc1C1C(C#N)=C(N)Oc2cc(C)n(CCCn3ccnc3)c(=O)c21 (configuration not stated),3.8,-1.0,.,17.3
CCS(=O)(=O)c1nc(S(=O)(=O)c2ccc(Cl)cc2)c(NCCCN2CCOCC2)s1,7.8,0.2,2.2,2.1
Cc1ccc(S(=O)(=O)NNC(=O)c2cccs2)c(C)c1,1.9,1.2,58.9,-2.1
NC(N)=NC(=O)Cc1c(Cl)cccc1Cl,18.8,-1.5,.,6.0
CCc1ccc(S(=O)(=O)Nc2ccc(O)c3c(=O)cc(-c4ccccc4Cl)oc23)cc1,0.6,15.3,3.3,3.3
